PubChem BioAssay AID1347131 (National Center for Advancing Translational Sciences (NCATS), 2019)
Hit rate of the full screen: of about 410,000 compounds, about 2,000 (0.49%) were called active. Not shown: some 8% with an inconclusive outcome. Calls follow the shape of the full dose curve; tested in HEK293 reporter line. For the sample, actives were picked, then their nearest neighbours and some compounds at random.

Assay: qHTS Assay for Foot and Mouth Disease Virus Antivirals: Primary Screen against the MLPCN compound library; also: nearly all actives have a fitted effect of over 55% in size
Settings: FMDV antiviral cell-based qHTS; series mostly up to 57.9 µM; activity, negative = inhibition: at the top concentration
Potency is read from the fitted curve at half-maximal effect.

**Q.** For `CC(C)CC(=O)Nc1ccccc1N1CCN(c2ccccc2)CC1`, which “activity, negative = inhibition” value is on record?
**A.** The value was -32% (inactive).

**Q.** Which “activity, negative = inhibition” value does the source give for `Cc1onc(-c2ccccc2)c1C(=O)n1nnc2ccccc21` here?
**A.** Its value is -36.4% (inactive).

**Q.** With `CC(C)c1cc(Br)c(NC(=O)Nc2cccnc2)c(Br)c1` as the molecule, how does the “activity, negative = inhibition” value read?
**A.** The value was -33.2% (inactive).

**Q.** With `COc1cccc(-c2sc3ccc(OC)cc3c2-c2ccc(OCCN3CCCC3)cc2)c1` as the molecule, how does the “activity, negative = inhibition” value read?
**A.** Its value is -31.7% (inactive).

**Q.** Which Potency does the source give for `Cc1ccc(S(=O)(=O)c2c(C)nn(C(C)(C)C)c2OC(=O)C(C)(C)C)cc1` here?
**A.** Its Potency is “inactive”.

**Q.** With `COc1ccc(Cl)cc1NC(=O)CCCS(=O)(=O)c1nc(-c2ccc(OC)c(OC)c2)cc(C(F)(F)F)n1` as the molecule, how does the Potency read?
**A.** The Potency was 28.2 µM (active).

**Q.** With `CCc1nc2ccc(C(=O)Nc3cc(-c4ccccc4)ccc3OC)cn2c1N(C=O)CCC(C)C` as the molecule, how does the “activity, negative = inhibition” value read?
**A.** Its value is -32.4% (inactive).

**Q.** For `Nc1nc2ccccc2n1C(=O)c1ccc(F)cc1`, which Potency is on record?
**A.** The Potency was 12.6 µM (active).

**Q.** With `COc1ccc2[nH]cc(CCNc3ccnc(-c4c(C)noc4C)n3)c2c1` as the molecule, how does the “activity, negative = inhibition” value read?
**A.** The value was -36.4% (inactive).

**Q.** With `COc1cccc(-c2cn3nc4c(nc3n2)CCCC4)c1` as the molecule, how does the Potency read?
**A.** Its Potency is 10 µM (active).

**Q.** For `Cc1ccc(-c2nc(CCNC(=O)c3ccco3)cs2)cc1`, which “activity, negative = inhibition” value is on record?
**A.** Its value is -36.4% (inactive).

**Q.** For `CCOc1ccc(S(=O)(=O)N2CCN(C(=O)c3cc(C4CC4)nn3-c3ccccc3)CC2)cc1`, which “activity, negative = inhibition” value is on record?
**A.** Its value is -36.7% (inactive).

**Q.** Which “activity, negative = inhibition” value does the source give for `Cc1ccc(Nc2c(C(C)C)c(C)c(C#N)c3nc4ccccc4n23)cc1` here?
**A.** The value was -30.2% (inactive).

**Q.** For `Cc1ccccc1C(=O)N(Cc1nc(-c2ccc(Cl)cc2)no1)C(C)C`, which “activity, negative = inhibition” value is on record?
**A.** The value was -30.6% (inactive).

**Q.** With `CC(=O)c1cccc(NS(=O)(=O)c2ccc(N/C=C\C(=O)c3ccc(C)cc3)cc2)c1` as the molecule, how does the “activity, negative = inhibition” value read?
**A.** Its value is -30.2% (inactive).

**Q.** With `Cc1oc(-c2ccc(Cl)cc2)nc1CN1CCCC(C(=O)NCc2cccnc2)C1` (stereo not drawn) as the molecule, how does the “activity, negative = inhibition” value read?
**A.** The value was -20.1% (inactive).

**Q.** Which “activity, negative = inhibition” value does the source give for `COc1ccc(NC(=O)c2c(NC(=O)c3ccc(Br)cc3)sc3c2CCCC3)cc1` here?
**A.** The value was -31.2% (inactive).

**Q.** For `Clc1ccc(OCc2nc(-c3ccccn3)no2)c(Br)c1`, which Potency is on record?
**A.** The Potency was 20 µM (active).

**Q.** Which “activity, negative = inhibition” value does the source give for `COC(=O)c1nnn(-c2nonc2N)c1CSc1nc2ccccc2s1` here?
**A.** Its value is -35.5% (inactive).

**Q.** For `Cc1cc(O)ccc1Nc1nc(-c2cccs2)cs1`, which Potency is on record?
**A.** Its Potency is 20 µM (active).

**Q.** With `Cc1ccc(S(=O)(=O)N(C)C)cc1NC(=O)CSc1nc2ccccc2[nH]1` as the molecule, how does the “activity, negative = inhibition” value read?
**A.** Its value is -42% (inactive).

**Q.** For `COc1cccc(-n2cnc3scc(-c4cccs4)c3c2=O)c1`, which “activity, negative = inhibition” value is on record?
**A.** The value was -33.2% (inactive).

**Q.** For `Cc1c(NC(=O)c2ccc(-c3ccccc3)cc2)cccc1C(=O)O`, which Potency is on record?
**A.** The Potency was 5.01 µM (active).

**Q.** Which “activity, negative = inhibition” value does the source give for `CCn1c(N2CCC(C)CC2)nc2c1c(=O)n(C)c(=O)n2C` here?
**A.** Its value is -41.6% (inactive).

**Q.** With `Cc1ccc(S(=O)(=O)Cc2cc(F)c([N+](=O)[O-])cc2[N+](=O)[O-])cc1` as the molecule, how does the Potency read?
**A.** The Potency was 15.8 µM (active).

**Q.** With `Cc1cc(NC(=O)c2ccc3c(c2)OCO3)ccc1NC(=O)c1ccccc1` as the molecule, how does the “activity, negative = inhibition” value read?
**A.** The value was -94.1% (inactive).

**Q.** Which “activity, negative = inhibition” value does the source give for `CCN(CC)S(=O)(=O)c1cc(-c2nnc(Nc3ccc(OC)c(C(N)=O)c3)c3ccccc23)ccc1C` here?
**A.** The value was -31% (inactive).

**Q.** With `CCC(=O)N1CCc2cc(S(=O)(=O)CCC(=O)N3CCN(c4ccc(C(C)=O)cc4)CC3)ccc21` as the molecule, how does the “activity, negative = inhibition” value read?
**A.** Its value is -30.2% (inactive).
